For 40 compounds, Inhibition results are on record in ChEMBL document CHEMBL1157539, “Thousands of chemical starting points for antimalarial lead identification” (Nature, 2010).

SMILES strings stand for the structures.

The term Inhibition denotes how much of the control response was suppressed.

One assay deals with Plasmodium falciparum. The assay can be described thus: GSK_TCMDC: Inhibition of Plasmodium falciparum 3D7 in whole red blood cells, using parasite LDH activity as an index of growth. Test compounds present at 2uM. The assay is classed as functional.
The compound `O=C(N[C@@H](CC1CCCCC1)C(=O)NCc1cccc2ccccc12)c1ccc(O)c(-c2ccc(Cl)c(Cl)c2)c1` returned an Inhibition of 97%. The same measure, in the same setting: the result for `O=c1cc(-c2ccc3ccccc3c2)[nH]c2ccccc12` reads 81%; that for `COc1ccc(CNCc2ccccc2)cc1-c1ccc(S(=O)(=O)NCCN2CCCC2)s1.O=C(O)C(F)(F)F`, 100%; that for `C#CCCOc1ccc2ccccc2c1CNCCCCCCNCc1c(OCCC#C)ccc2ccccc12`, 100%.

In the case of `N#Cc1cncc(-c2nc3c(N4CCC(Cc5ccccc5)CC4)cccc3n2CCNCc2ccccc2)c1.O=C(O)C(F)(F)F`, the Inhibition is on record as 99%. Consider `COc1ccc2nccc([C@@H](O)CN3CCC(NC(=O)COc4nc(SCc5ccc(F)cc5)nc5c4CCC5)CC3)c2c1`, for which the Inhibition is reported as 96%. The compound `Cc1ccc(-n2nc3ccc(NC(=O)c4ccc([N+](=O)[O-])o4)cc3n2)cc1C` had an Inhibition of 94%. Still for that read-out and setting: the figure for `Cc1ccc(S(C)(=O)=O)cc1/C=C/C(=O)O` is 96%. The same measure, in the same setting: the result for `NC1CCCN(Cc2ccc(-c3ccc(-c4nc5cc(F)ccc5[nH]4)s3)cc2)C1.O=C(O)C(F)(F)F` (configuration not stated) reads 100%; that for `NS(=O)(=O)c1cccc(Nc2nccc(-c3cnn4ncccc34)n2)c1`, 89%. On the same count and under the same terms, the figure for `COc1ccc(C(=O)NCCCCN2CCC(c3ccc4c(c3OC)CCCC4)CC2)cc1-c1ccc(C(F)(F)F)cc1` is 100%; for `O=C(N[C@@H](CC1CCCCC1)C(=O)NC1CCCCCC1)c1ccc(O)c(-c2ccc(Cl)c(Cl)c2)c1` it is 99%; for `Br.COc1cc(CCCON2C(=N)N=C(N)NC2(C)C)cc(OC)c1OC` it is 98%. `Cc1c(O)cccc1Nc1ccnc2ccc(C(F)(F)F)cc12.Cl` came in with an Inhibition of 96%. Compound `COc1cccc2cc(C(=O)N[C@@H](CC(C)C)C(=O)NC(/C=N/NC(=O)c3ccccc3)CCc3ccccc3)oc12` (some centres not stated) registered an Inhibition of 88%. Consider `Cc1ccc2cc(C3NC(=O)c4ccccc4N3)c(Cl)nc2c1` (configuration not stated), for which the Inhibition was 91%. On the same count and under the same terms, the figure for `Clc1ccc(Nc2nc3nonc3nc2Nc2ccc(Cl)c(Cl)c2)cc1` is 99%; for `O=C(NC1CCN(CCN2CCC(c3ccccc3C(F)(F)F)CC2)CC1)c1ccc(-c2ccc(Cl)cc2)cc1` it is 100%. The same measure, in the same setting: the result for `Cc1cccc(C)c1CNc1ccnc2ccccc12.Cl` reads 92%; that for `CC(=O)Nc1cccc(Nc2nccc(-c3c(-c4cccc(NC(=O)c5c(F)cccc5F)c4)nn4ncccc34)n2)c1`, 96%; that for `FC(F)(F)c1cccc(CCNc2nccc(NCc3ccccc3Cl)n2)c1`, 89%.

Turning to `CN1CCC[C@H]1COc1ccc(CN2CC[C@H](NC(=O)c3ccc(Cl)c(Cl)c3)C2)c2ccccc12.O=C(O)C(F)(F)F`, the Inhibition was 100%. The compound `N=c1cc(C=Cc2ccc(O)cc2)[nH]c2ccccc12` showed an Inhibition of 100%. Same read-out and setting: the result for `COc1cccc(NC(=O)Nc2cc(-c3ccc4[nH]ncc4c3)cc3c2CNC3=O)c1` reads 98%. On the same count and under the same terms, the result for `Cc1nn(-c2ccccc2)c2nc(-c3ccccc3)cc(C(=O)N3CCOCC3)c12` reads 93%. The same measure, in the same setting: the figure for `Cc1cccc2nc(-c3cccc(-c4ccc(NC(=O)NC5CC5c5ccccc5)cc4)c3)[nH]c12` (configuration not stated) is 98%; for `O=C(Nc1cc(C(F)(F)F)cc(C(F)(F)F)c1)N1CCC(CCN2CCC(c3c[nH]c4ccccc34)CC2)CC1` it is 91%.

Another assay relates to Plasmodium falciparum. The assay is described as follows: GSK_TCMDC: Inhibition of Plasmodium falciparum Dd2 in whole red blood cells, using parasite LDH activity as an index of growth. Test compounds present at 2uM. The assay is classed as functional.
`Cc1cc(N(C)C)nc(Nc2ccc(NC(=O)c3ccc(Br)o3)cc2)n1` registered an Inhibition of 57%. The same measure, in the same setting: the result for `CN1CCC(C(=O)N(Cc2ccc(-c3ccc(CNCCc4ccc(S(C)(=O)=O)cc4)cn3)cc2)Cc2cccc(F)c2)CC1.O=C(O)C(F)(F)F` reads 90%; that for `CCN(CC)C(=O)C(=O)c1c[nH]c2ccc(Cl)cc12`, 96%. Still for that read-out and setting: the figure for `CCCNCc1ccc(-c2ccc(CN(CCOC)C(=O)/C=C/c3ccccc3C)cc2)nc1.O=C(O)C(F)(F)F` is 39%. Same read-out and setting: the figure for `COc1ccc(Cl)cc1N1CCN(CCCNC(=O)c2ccc(-c3nc4cc(Cl)c(C)cc4[nH]3)c(F)c2)CC1` is 91%; for `Cc1cc(C(F)(F)F)n2nc(C(=O)N(C)Cc3cncn3Cc3ccc(F)cc3)cc2n1` it is 96%; for `CCN(CC)Cc1cc(NC(=O)c2ccccc2O)ccc1Oc1ccc(Cl)cc1.Cl` it is 88%. Compound `CC(C)(C)c1ccc(CN2CCCCC(NC(=O)c3cc(-c4ccccc4F)cs3)C2)cc1.O=C(O)C(F)(F)F` (configuration not stated) yielded an Inhibition of 99%. Same read-out and setting: the result for `CCCN1CCC(c2c[nH]c3ccc(NC(=O)Nc4cccc(Cl)c4Cl)cc23)CC1` reads 17%; that for `CC(=O)N1c2ccccc2C(C)=CC1(C)C`, 11%. The same measure, in the same setting: the figure for `Cc1nc(-c2ccc(-c3ccc(C(=O)Nc4ccc(C(C)C)c(OCCN(C)C)c4)cc3)c(C)c2)no1.O=C(O)C(=O)O` is 45%; for `FC(F)(F)c1ccc2[nH]c(-c3ccc(-c4cccc(CN5CCN(CCN6CCOCC6)CC5)c4)cc3)nc2c1.O=C(O)C(F)(F)F` it is 77%; for `COc1cc2nc(N3CCC(CNC(=O)c4ccc(-c5ccc(C(=O)N(C)C)cc5OCCO)cc4)CC3)nc(N)c2cc1OC` it is 8%.

Turning to `O=C(N[C@@H](CC1CCCCC1)C(=O)NCc1cccc2ccccc12)c1ccc(O)c(-c2ccc(Cl)c(Cl)c2)c1`, the Inhibition is listed as 99%.

Consider `O=c1cc(-c2ccc3ccccc3c2)[nH]c2ccccc12`, for which the Inhibition is recorded as 44%. On the same count and under the same terms, the figure for `COc1ccc(CNCc2ccccc2)cc1-c1ccc(S(=O)(=O)NCCN2CCCC2)s1.O=C(O)C(F)(F)F` is 62%. The same measure, in the same setting: the figure for `C#CCCOc1ccc2ccccc2c1CNCCCCCCNCc1c(OCCC#C)ccc2ccccc12` is 65%; for `N#Cc1cncc(-c2nc3c(N4CCC(Cc5ccccc5)CC4)cccc3n2CCNCc2ccccc2)c1.O=C(O)C(F)(F)F` it is 99%; for `COc1ccc2nccc([C@@H](O)CN3CCC(NC(=O)COc4nc(SCc5ccc(F)cc5)nc5c4CCC5)CC3)c2c1` it is 78%.

With `Cc1ccc(-n2nc3ccc(NC(=O)c4ccc([N+](=O)[O-])o4)cc3n2)cc1C`, the Inhibition was 95%. The same measure, in the same setting: the figure for `Cc1ccc(S(C)(=O)=O)cc1/C=C/C(=O)O` is 1%; for `NC1CCCN(Cc2ccc(-c3ccc(-c4nc5cc(F)ccc5[nH]4)s3)cc2)C1.O=C(O)C(F)(F)F` (configuration not stated) it is 98%; for `NS(=O)(=O)c1cccc(Nc2nccc(-c3cnn4ncccc34)n2)c1` it is 89%. Same read-out and setting: the figure for `COc1ccc(C(=O)NCCCCN2CCC(c3ccc4c(c3OC)CCCC4)CC2)cc1-c1ccc(C(F)(F)F)cc1` is 56%; for `O=C(N[C@@H](CC1CCCCC1)C(=O)NC1CCCCCC1)c1ccc(O)c(-c2ccc(Cl)c(Cl)c2)c1` it is 100%; for `Br.COc1cc(CCCON2C(=N)N=C(N)NC2(C)C)cc(OC)c1OC` it is 94%.

The compound `Cc1c(O)cccc1Nc1ccnc2ccc(C(F)(F)F)cc12.Cl` had an Inhibition of 51%. Regarding `COc1cccc2cc(C(=O)N[C@@H](CC(C)C)C(=O)NC(/C=N/NC(=O)c3ccccc3)CCc3ccccc3)oc12` (some centres not stated), the Inhibition is 73%. Still for that read-out and setting: the result for `Cc1ccc2cc(C3NC(=O)c4ccccc4N3)c(Cl)nc2c1` (configuration not stated) reads 38%; that for `Clc1ccc(Nc2nc3nonc3nc2Nc2ccc(Cl)c(Cl)c2)cc1`, 92%; that for `O=C(NC1CCN(CCN2CCC(c3ccccc3C(F)(F)F)CC2)CC1)c1ccc(-c2ccc(Cl)cc2)cc1`, 68%. On the same count and under the same terms, the result for `Cc1cccc(C)c1CNc1ccnc2ccccc12.Cl` reads 10%; that for `CC(=O)Nc1cccc(Nc2nccc(-c3c(-c4cccc(NC(=O)c5c(F)cccc5F)c4)nn4ncccc34)n2)c1`, 51%. Still for that read-out and setting: the figure for `FC(F)(F)c1cccc(CCNc2nccc(NCc3ccccc3Cl)n2)c1` is 38%. Regarding `CN1CCC[C@H]1COc1ccc(CN2CC[C@H](NC(=O)c3ccc(Cl)c(Cl)c3)C2)c2ccccc12.O=C(O)C(F)(F)F`, the Inhibition worked out at 98%. Still for that read-out and setting: the figure for `N=c1cc(C=Cc2ccc(O)cc2)[nH]c2ccccc12` is 14%; for `COc1cccc(NC(=O)Nc2cc(-c3ccc4[nH]ncc4c3)cc3c2CNC3=O)c1` it is 100%; for `Cc1nn(-c2ccccc2)c2nc(-c3ccccc3)cc(C(=O)N3CCOCC3)c12` it is 67%.

In the case of `Cc1cccc2nc(-c3cccc(-c4ccc(NC(=O)NC5CC5c5ccccc5)cc4)c3)[nH]c12` (configuration not stated), the Inhibition was 49%. The same measure, in the same setting: the figure for `O=C(Nc1cc(C(F)(F)F)cc(C(F)(F)F)c1)N1CCC(CCN2CCC(c3c[nH]c4ccccc34)CC2)CC1` is 16%.
